Source: PubChem BioAssay (National Center for Advancing Translational Sciences (NCATS))
This excerpt belongs to a sample that is enriched for hits.
N370S GC – qHTS Assay for Inhibitors and Activators of N370S glucocerebrosidase as a Potential Chaperone Treatment of Gaucher Disease. Potency, µM (titrated, usually from 59.4 µM), without a hit: top-dose activity change, negative = inhibition, actives largely listed as inhibitors. 0.092% of 330,000 active. AID 2101, 2009. N370S GC spleen homogenate, 4MU-glucoside fluorescence. Lysosomal acid glucosylceramidase (Homo sapiens), P04062;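 also: potency is read from the fitted curve at half-maximal effect; 0% = full enzyme activity and -100% = no enzyme basal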
a7 integrin act – qHTS for Activators of Integrin-Mediated Alleviation for Muscular Dystrophy; Potency, µM (titrated, usually from 38.3 µM), inactives show at the highest dose activation, actives largely listed as activators; alpha7betagal myoblasts, beta-gal FDG fluorescence, 48 h; 0.064% of 350,000 active;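 also: potency is read from the fitted curve at half-maximal effect; 100% = response of the positive control SU9516; nearly all actives have a fitted effect of over 60% in size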
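Alpha7betagal+/- myoblasts (passage 13) were plated 16-24 hr, then exposed to compounds (1:260 dilution of DMSO stock) for 48 hours at 37C. After MPER lysis, β-galactosidase reporter activity was read as FDG fluorescence (ex 480/em 540) after 30 minutes.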
ClpP mod – qHTS Assay for Activators of ClpP | purified B. subtilis ClpP, FRET peptide cleavage, 20 min | Potency, µM (top dose mostly 57.5 µM), for the others: top-dose activity change, negative = active | 1.9% of 340,000 active | AID 651965, 2013; active = well fitted falling curve with a large enough effect; inconclusive = small, poorly fitted or top-dose-only effect; inactive = no such curve, though single readings can be large or run the other way; also: potency is read from the fitted curve at half-maximal effect; the source files actives as falling curves though it sought activators and does not explain the sign; nearly all actives have a fitted effect of over 65% in size
Target sequence (P80244 whole entry, looked up): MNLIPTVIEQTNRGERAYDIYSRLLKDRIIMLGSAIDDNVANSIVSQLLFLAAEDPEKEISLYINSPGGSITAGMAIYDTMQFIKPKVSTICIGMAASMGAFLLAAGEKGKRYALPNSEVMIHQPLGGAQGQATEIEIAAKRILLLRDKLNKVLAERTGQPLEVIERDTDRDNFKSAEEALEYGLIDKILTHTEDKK
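FRET quenching reversal measured ClpP activation: 10 microg/mL B. subtilis ClpP at pH 8 with the FRET-FV decapeptide, read at 430 nm after 320 nm excitation. The 20-min minus 0-min signal was scaled between DMSO/no-enzyme wells and ADEP (5.8 microM final).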
Apoferritin bind – qHTS Assay for Identification of Novel General Anesthetics. Ferritin light chain (Equus caballus), P02791. apoferritin/1-aminoanthracene competitive binding, fluorescence. Potency, µM (series often up to 77.5 µM), for the others: top-dose activity change, negative = displacement, hits mostly inhibitors. 0.074% of 350,000 active; also: potency is read from the fitted curve at half-maximal effect; % is scaled to controls: 0 for no effect and ±100 for the full control effect; nearly all actives have a fitted effect of over 20% in size
Target sequence (P02791 2-175 limits assumed): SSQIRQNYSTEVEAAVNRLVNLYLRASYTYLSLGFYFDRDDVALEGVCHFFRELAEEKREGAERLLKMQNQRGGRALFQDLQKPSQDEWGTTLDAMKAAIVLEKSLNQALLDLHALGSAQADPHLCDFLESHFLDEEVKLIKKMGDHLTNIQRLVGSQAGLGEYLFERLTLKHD
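Apoferritin-based anesthetic binding model; compound displacement of fluorescent 1-AMA measured as endpoint fluorescence after 10 minutes at room temperature, scaled to free-ligand and complex controls.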
Glioma ERSR ind – qHTS for Inducers of the Endoplasmic Reticulum Stress Response (ERSR) in Human Glioma: qHTS | 0.02% of 420,000 active | U87-MG GRP78 promoter luciferase reporter, 16 h | Potency, µM, without a hit: top-dose activation, usual class: activators; also: potency is read from the fitted curve at half-maximal effect; series mostly up to about 76 µM; % of control where 0% means no effect; nearly all actives have a fitted effect of over 35% in size
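Stably transfected U87-MG glioma cells carrying a GRP78-based luciferase sensor; 16 h compound incubation. Luminescence end-point read 10 min after Bright-Glo addition at room temperature.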
CBFb-RUNX1 inh – qHTS Assay for Compounds Blocking the Interaction Between CBF-beta and RUNX1 for the Treatment of Acute Myeloid Leukemia; AlphaScreen CBFb-His/RUNX1-biotin binding, biochemical; Potency, µM (top dose mostly 59.8 µM), without a hit: at the top dose activity, negative = inhibition, actives largely listed as inhibitors; 230,000 tested, under 10 active; AID 1477, 2009; also: % of control where 0% means no effect
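Compounds were screened at multiple concentrations against a preformed CBF-beta(His)/RUNX1(biotin) complex (30 nM of each) for 15 min at room temperature, followed by 90 min with nickel and streptavidin beads and AlphaScreen reading.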
Starred values were filed as active, the others as inactive; u = inconclusive; x = not tested or not shown; ! = not active in a repeat; [ ] = dose if it differs, or a comment. Unless noted, calls follow the shape of the dose curve; as a rule, active = well fitted curve in the direction sought with a large enough effect; inconclusive = small, poorly fitted or top-dose-only effect, or another doubt; inactive = no such curve, though single readings can be large; an effect the other way counts as inactive or inconclusive.

SMILES | N370S GC | a7 integrin act | ClpP mod | Apoferritin bind | Glioma ERSR ind | CBFb-RUNX1 inh
COC(=O)C(CC(C)C)Oc1ccc2c(C)cc(=O)oc2c1 (stereo not drawn) | 8% | -20% | 16µM* | -21% | -1% | 3%
Cc1ccc(-c2nnc(-c3ccc(NC(=O)c4ccco4)cc3)o2)cc1 | -19% | 17% | 32µM* | -2% | 18% | 9%
O=C(NCc1nnnn1-c1ccc(Cl)cc1)c1ccc(Br)o1 | -19% | -24% | 16µM* | x | -6% | x
COc1ccccc1CC(=O)NO | x | x | 0% | x | x | x
Cc1c(-c2ccccc2Br)nc2ccccc2c1C(=O)O | x | -1% | -2% | x | -3% | x
N#Cc1nc(-c2ccc(Cl)cc2)oc1NCc1cccc2c1OCO2 | 22% | 2%[7.66 µM] | 11µM* | -12% | 1% | -13%
CO/N=C(\C(=O)N[C@@H]1C(=O)N2C(C(=O)OCOC(=O)C(C)(C)C)=C(C)CS[C@H]12)c1csc(N)n1 | x | x | x | x | 0% | x
CC(C)OC(=O)c1ccc(COC(=O)c2cccc(-c3nnc(-c4ccccc4)o3)c2)cc1 | 0% | 21% | u | 9% | -2% | 6%
CCN1CCS/C1=C\C=C\C1=[N+](CC)CCS1 | x | x | 0% | -11% | -4% | -3%
O=C(NCc1nnc2n1CCN(Cc1ccc(C(F)(F)F)cc1)CC2)c1ccccn1 | x | x | x | x | -4% | x
CC(Oc1ccc(F)cc1)c1ccnc2nc(/N=C/N(C)C)nn12 (stereo not drawn) | -9% | -15% | x | -1% | -6% | 8%
C#CC1(O)CCC2C3CCc4cc(O)cc(C)c4C3CCC21C (stereo not drawn) | x | -12% | 32µM* | x | 4% | x
COc1cc2c(NC3CCN(C)CC3)nc(N3CCCCC3)nc2cc1OCCCN(C)C | x | x | 4% | x | -7% | x
CCN(CC)CCCNC(=O)c1ccccc1C | 2% | -4% | 0% | -5% | -7% | 9%
CCOC(=O)c1cc2c(=O)n3cccc(C)c3nc2n(CC2CCCO2)c1=NC(C)=O (stereo not drawn) | x | 3% | 1.3µM* | x | -2% | x
COc1ccc(-n2c(NC(=O)c3ccco3)c(C#N)c3nc4ccccc4nc32)cc1 | 15% | -19% | -12% | -11% | -6% | -3%
Cc1ccc(C2Nc3cccc4cccc(c34)N2)s1 | 0% | 3.2µM* | -4% | 2% | -4% | -9%
Cc1ccc(-c2cc(C(=O)NCCc3ccccc3)c3c(-c4ccc(C)cc4)[nH]nc3n2)cc1 | x | x | 4% | -16% | x | x
O=C(C1=NN(c2ccccc2)C2C(=O)N(c3cccc(Cl)c3)C(=O)C12)c1ccccc1 (stereo not drawn) | 4% | -50% | 18µM* | 123% | -4% | u
c1ccc(-c2nn[nH]n2)c(Nc2cccc3c2CCCC3)c1 | 0% | x | x | 1% | -7% | -2%
COc1cccc(-n2c(=O)c3cc(OC)c(OC)cc3n(CC(=O)Nc3cc(C)[nH]n3)c2=O)c1 | 5% | 10% | 28µM* | -10% | -4% | -15%
Cc1cc(C)cc(C(=O)NCc2nc(-c3cccc(NC(=O)c4ccccn4)c3)oc2C)c1 | x | x | x | x | -2% | x
O=C(Nc1ccccc1)c1sc2cc(C(F)(F)F)cnc2c1-c1cccs1 | 23% | 0% | 32µM* | -2% | 2% | 0%
O=C(NCCc1ccccc1)c1nn(-c2ccc(F)cc2)nc1CO | x | x | u | 42% | -2% | x
COc1ccccc1CNc1ncnc2c1c(-c1ccccc1)cn2-c1cccc(C)c1 | x | x | 28µM* | 46% | -3% | x
SMILES | N370S GC | a7 integrin act | ClpP mod | Apoferritin bind | Glioma ERSR ind | CBFb-RUNX1 inh
CCC1(C2CCN(C(=O)c3coc4c3C(=O)CCC4)CC2)NC(=O)N(CCc2scnc2C)C1=O (stereo not drawn) | x | x | x | x | -3% | x
COc1ccccc1N1CC(O)=C(c2nc3ccccc3c(=O)[nH]2)C1=N | 26% | -23% | 32µM* | -16% | -2% | 6%
COCCCNC(=O)CSc1nc2ccccc2c(=O)n1Cc1ccc2c(c1)OCO2 | 0% | 0% | 28µM* | -1% | -4% | -7%
CCN(CC(=O)NCc1cccs1)C(=O)/C=C/c1cc(OC)c(OC)c(OC)c1 | -9% | -8% | 16µM* | x | -5% | x
COc1ccc(-c2cc(C(F)(F)F)n3nc(C(=O)NCCCn4ccnc4)cc3n2)cc1 | 5% | -5% | 28µM* | 80% | 1% | -15%
CC(C)NC(=O)c1cn(C2CCC(NC(=O)C(C)(C)C)CC2)nn1 (stereo not drawn) | x | x | x | x | -3% | x
CCCC(=O)Oc1ccc2[nH]c(C(=O)c3cc4ccccc4[nH]3)cc2c1 | x | x | -7% | x | 3% | x
CCOC(=O)CSc1nnc2c(n1)C1(C)CCC2C1(C)C (stereo not drawn) | 7% | 7% | 0% | u | -5% | 4%
Nn1c(SCC(=O)Nc2cccc(F)c2)nnc1C1CCCCC1 | 10% | 7% | 1% | 8.9µM* | -3% | 5%
COC(=O)c1ccc(-c2ccc(CNCC(O)c3ccccc3)o2)cc1 (stereo not drawn) | 1% | -5% | 16µM* | -1% | -1% | 4%
O=C(NC1CCCCC1)[C@@H]1CC=C[C@@H]2CCN(Cc3ccc(Cl)c(Cl)c3)C(=O)[C@@H]21 | x | x | -4% | x | -3% | x
C=C1C=C(C)n2ncc(C(=O)Nc3ccccc3C(=O)OC)c2N1 | x | x | -14% | x | -4% | x
CCc1ccc(OCC(=O)Nc2cc3oc4ccccc4c3cc2OC)c(Br)c1 | x | x | -7% | 7% | -1% | x
CC1=CC(C)C2C(=O)N(c3ccccc3)NC(=O)C2C1 (stereo not drawn) | 14% | -7% | 16µM* | -3% | -3% | -8%
O=C(Nc1ccc(-c2nc3ccccc3[nH]2)cc1)c1ccccc1NS(=O)(=O)c1ccc(F)cc1 | -20% | 24% | 35µM* | 2% | -4% | u
c1ccc2c(c1)[nH]c1c(N3CCN(C4CCCCC4)CC3)ncnc12 | 4% | -23% | 32µM* | 6.3µM* | -1% | -3%
O=C(NC1CCCc2ccccc21)c1cnn2c1NC(=C1CC1)C=C2C(F)F (stereo not drawn) | x | x | 1% | x | x | x
CCCCC(=O)Nc1nc(-c2ccc(S(=O)(=O)N3CCOCC3)cc2)cs1 | -12% | 19% | 28µM* | -7% | 0% | x
COc1cc(/C=C/C(=O)OCC(=O)Nc2nnc(-c3ccccc3)o2)cc(OC)c1OC | 3% | 5% | 18µM* | x | -4% | x
COC(=O)c1cc(C(=O)OC)n(Cc2ccc(F)cc2)c1C | 19% | 8% | x | -10% | 3% | -1%
Cc1cc(C(=O)Nc2cccc(-c3nc(CNC(=O)c4sc(C)nc4C)c(C)o3)c2)c(C)o1 | x | x | x | x | -3% | x
